Source: the supplement of paper PMC10849652
Of roughly 7,900 targets only a part is listed; those with a hit were picked by preference. About 0.6% of all pairs of compound and target were hits.

Experiments:
Test in all cases: log2 fold change, soluble protein after heating vs DMSO (PISA); higher = thermal stabilisation; K562 cells, 10 uM, 30 min; active = over 0.2 and 3.5 SD of the protein, either way, in both replicates (recomputed)
[1] = compound: C1=CC=C(C=C1)[C@H](COC2=CC3=C(C=C2)NC(=O)N3)NC(=O)C4=CC=CN(C4=O)CC5=CC(=C(C=C5)F)F
In short: (§1)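 Soluble protein was defined as the supernatant after 21,000xg for 90 min. It came from K562 cells at 2×10^6 cells/mL given 10 μM compound for 30 min, heated in aliquots for 3 min across 48°C-58°C, pooled, and extracted in PBS with 0.5% NP-40 at 4°C, and was quantified by TMTpro 16plex LC-MS/MS with equalised channel sums. Thermal stability against control samples, from duplicates, is reported as log2 fold change.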

[2] = compound: CC1=C(SC2=C1C(=N[C@H](C3=NN=C(N32)C)CC(=O)N)C4=CC=C(C=C4)Cl)C
In short: as §1

[3] = compound: CC1=C2C(=CC=C1)N=C(N(C2=O)C3=CC=CC=C3C)CN4C=NC5=C(N=CN=C54)N
In short: as §1

[4] = compound: Cc1sc2c(c1C)C(c1ccc(Cl)cc1)=N[C@@H](CC(=O)OC(C)(C)C)c1nnc(C)n1-2
In short: as §1

[5] = compound: c1ccc([C@@H]2C[C@H]2NC2CCNCC2)cc1
In short: as §1

Measured: log2 fold change

PPP2R5C isoform 2 (UniProt Q13362)
inactive: [1] -0.065

PLCXD1 (UniProt Q9NUJ7)
inactive: [1] -0.061

PRIM2 (UniProt P49643)
inactive: [1] -0.07 | [2] 0.063 | [3] 0.189 | [4] 0.014 | [5] -0.092

PARN (UniProt O95453)
inactive: [1] -0.018 | [2] 0.059 | [3] 0.071 | [4] -0.028 | [5] 0.025

PCBP2 isoform 3 (UniProt Q15366)
UniProt Q15366, sequence (Q15366 whole entry, looked up): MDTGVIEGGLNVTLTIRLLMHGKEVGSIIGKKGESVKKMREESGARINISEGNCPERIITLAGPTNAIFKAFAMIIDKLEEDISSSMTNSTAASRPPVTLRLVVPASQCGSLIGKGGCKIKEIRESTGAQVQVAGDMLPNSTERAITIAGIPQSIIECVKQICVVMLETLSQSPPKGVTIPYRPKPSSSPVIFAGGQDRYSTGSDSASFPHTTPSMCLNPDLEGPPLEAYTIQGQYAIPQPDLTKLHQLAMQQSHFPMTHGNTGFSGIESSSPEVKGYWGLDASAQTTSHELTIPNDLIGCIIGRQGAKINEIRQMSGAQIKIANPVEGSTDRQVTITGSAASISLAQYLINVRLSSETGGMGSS
inactive: [1] -0.051 | [2] 0.016 | [3] 0.055 | [4] -0.029 | [5] 0.005

PPP1R35 (UniProt Q8TAP8)
UniProt Q8TAP8, sequence (Q8TAP8 whole entry, looked up): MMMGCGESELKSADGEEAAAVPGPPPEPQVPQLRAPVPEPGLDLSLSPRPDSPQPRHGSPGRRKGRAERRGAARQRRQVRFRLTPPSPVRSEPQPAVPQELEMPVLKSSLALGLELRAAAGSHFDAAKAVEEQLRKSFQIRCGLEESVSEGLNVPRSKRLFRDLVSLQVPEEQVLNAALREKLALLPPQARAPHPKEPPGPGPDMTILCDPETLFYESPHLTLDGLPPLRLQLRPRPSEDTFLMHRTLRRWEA
active: [5] 0.362
inactive: [1] 0.01 | [2] 0.006 | [3] 0.067 | [4] 0.03

PCYT1A (UniProt P49585)
UniProt P49585, sequence (P49585 whole entry, looked up): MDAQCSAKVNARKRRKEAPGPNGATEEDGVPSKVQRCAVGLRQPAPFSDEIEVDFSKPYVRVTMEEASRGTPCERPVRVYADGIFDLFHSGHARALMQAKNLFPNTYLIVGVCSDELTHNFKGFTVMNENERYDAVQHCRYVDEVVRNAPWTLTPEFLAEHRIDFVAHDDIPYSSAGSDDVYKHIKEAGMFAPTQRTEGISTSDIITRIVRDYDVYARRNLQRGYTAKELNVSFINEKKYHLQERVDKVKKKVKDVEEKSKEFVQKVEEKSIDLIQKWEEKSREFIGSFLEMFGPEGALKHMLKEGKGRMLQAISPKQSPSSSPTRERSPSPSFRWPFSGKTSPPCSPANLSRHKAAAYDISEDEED
inactive: [1] -0.035 | [2] 0.005 | [3] 0.056 | [4] -0.012 | [5] 0.019

PMM2 (UniProt O15305)
inactive: [1] 0.003 | [2] 0.046 | [3] -0.027 | [4] 0.06 | [5] 0.009

PCYT1B (UniProt Q9Y5K3)
UniProt Q9Y5K3, sequence (Q9Y5K3 whole entry, looked up): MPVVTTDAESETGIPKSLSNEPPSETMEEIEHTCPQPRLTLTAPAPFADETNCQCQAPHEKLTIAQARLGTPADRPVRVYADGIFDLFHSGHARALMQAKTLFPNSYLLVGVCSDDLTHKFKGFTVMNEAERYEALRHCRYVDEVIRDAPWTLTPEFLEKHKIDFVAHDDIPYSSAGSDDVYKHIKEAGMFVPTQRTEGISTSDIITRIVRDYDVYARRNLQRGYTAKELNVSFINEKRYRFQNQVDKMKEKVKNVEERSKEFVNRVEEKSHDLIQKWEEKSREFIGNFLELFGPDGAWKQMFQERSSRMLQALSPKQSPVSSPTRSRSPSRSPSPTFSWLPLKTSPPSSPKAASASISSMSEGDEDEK
inactive: [1] -0.063 | [2] -0.003 | [3] 0.022 | [4] 0.042 | [5] 0.034

PLK1 (UniProt P53350)
UniProt P53350, sequence (P53350 whole entry, looked up): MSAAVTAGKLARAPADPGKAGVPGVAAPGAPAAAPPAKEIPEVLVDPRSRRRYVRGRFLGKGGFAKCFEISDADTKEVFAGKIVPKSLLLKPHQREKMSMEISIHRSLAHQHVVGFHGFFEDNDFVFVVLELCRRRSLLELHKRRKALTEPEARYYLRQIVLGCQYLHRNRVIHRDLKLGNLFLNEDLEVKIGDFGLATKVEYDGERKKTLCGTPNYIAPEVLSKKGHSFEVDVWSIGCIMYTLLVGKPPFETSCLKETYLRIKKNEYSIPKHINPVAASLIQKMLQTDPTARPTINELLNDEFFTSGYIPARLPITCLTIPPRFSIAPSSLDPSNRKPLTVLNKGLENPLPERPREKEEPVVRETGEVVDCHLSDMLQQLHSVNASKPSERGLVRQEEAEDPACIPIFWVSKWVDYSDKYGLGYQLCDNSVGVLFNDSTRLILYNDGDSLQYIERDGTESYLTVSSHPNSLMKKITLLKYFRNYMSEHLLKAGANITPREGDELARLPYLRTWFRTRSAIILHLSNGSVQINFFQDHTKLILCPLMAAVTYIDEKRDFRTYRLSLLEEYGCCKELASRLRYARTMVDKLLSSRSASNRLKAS
inactive: [1] 0.02 | [2] 0.037 | [3] 0.019 | [4] -0.012 | [5] 0.007

PRKD2 (UniProt M0R346)
inactive: [1] 0.081

PDE12 (UniProt Q6L8Q7)
inactive: [1] -0.003 | [2] 0.059 | [3] 0.12 | [4] -0.05 | [5] -0.094

PLIN2 (UniProt Q99541)
inactive: [1] -0.063 | [2] -0.006 | [3] 0.093 | [4] 0.004 | [5] 0.015

PPP1R12B isoform 6 (UniProt O60237)
inactive: [1] -0.051

PHKA2 (UniProt P46019)
inactive: [1] -0.018 | [2] -0.003 | [3] 0.053 | [4] 0.023 | [5] 0.024

PPP1CA (UniProt P62136)
inactive: [1] 0.003 | [2] 0.022 | [3] 0.025 | [4] 0.016 | [5] 0.015

PPP1R14A (UniProt Q96A00)
UniProt Q96A00, sequence (Q96A00 whole entry, looked up): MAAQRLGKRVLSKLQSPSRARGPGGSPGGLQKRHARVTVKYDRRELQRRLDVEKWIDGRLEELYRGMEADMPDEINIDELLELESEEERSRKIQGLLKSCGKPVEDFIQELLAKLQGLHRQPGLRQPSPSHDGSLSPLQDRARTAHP
inactive: [1] 0.011 | [2] 0.009 | [3] -0.002 | [4] 0.061 | [5] -0.013

PLBD2 (UniProt Q8NHP8)
inactive: [1] 0.011 | [2] 0.01 | [3] 0.01 | [4] -0.006 | [5] 0.007

PML (UniProt P29590)
inactive: [1] -0.008 | [2] -0.054 | [3] 0.002 | [4] -0.005 | [5] 0.001

PRKX (UniProt P51817)
active: [1] -0.754

PSMD12 (UniProt O00232)
inactive: [1] 0.021 | [2] -0.063 | [3] -0.066 | [4] -0.045 | [5] -0.009

PDS5B (UniProt Q9NTI5)
inactive: [1] -0.153 | [2] 0.029 | [3] 0.169 | [4] 0.233 | [5] -0.011

PDSS2 (UniProt Q86YH6)
UniProt Q86YH6, sequence (Q86YH6 whole entry, looked up): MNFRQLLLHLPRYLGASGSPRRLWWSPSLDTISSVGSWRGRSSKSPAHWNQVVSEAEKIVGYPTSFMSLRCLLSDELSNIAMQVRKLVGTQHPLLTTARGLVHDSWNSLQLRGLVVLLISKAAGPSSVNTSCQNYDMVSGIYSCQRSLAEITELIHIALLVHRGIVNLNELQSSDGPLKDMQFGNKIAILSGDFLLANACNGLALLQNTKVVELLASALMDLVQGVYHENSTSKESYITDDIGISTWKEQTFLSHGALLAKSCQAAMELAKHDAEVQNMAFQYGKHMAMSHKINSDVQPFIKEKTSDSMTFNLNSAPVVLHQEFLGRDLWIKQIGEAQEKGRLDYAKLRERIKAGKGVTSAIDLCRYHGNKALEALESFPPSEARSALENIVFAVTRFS
inactive: [1] -0.066 | [2] 0.052 | [3] 0.085 | [4] 0.005 | [5] 0.094

POM121 (UniProt Q96HA1)
inactive: [1] 0.023 | [2] -0.033 | [3] 0.026 | [4] 0.054 | [5] -0.002

PGK2 (UniProt P07205)
inactive: [1] -0.1 | [2] 0.046 | [3] 0.153 | [4] 0.037 | [5] 0.034

PRPF31 (UniProt Q8WWY3)
inactive: [1] -0.07 | [2] 0.028 | [3] 0.174 | [4] -0.087 | [5] 0.005

PSMD9 (UniProt O00233)
inactive: [1] 0.014 | [2] 0.017 | [3] -0.004 | [4] 0.007 | [5] 0.016

PJA2 (UniProt O43164)
inactive: [1] 0.005 | [2] -0.042 | [3] 0.021 | [4] 0.006 | [5] 0.024

POP1 (UniProt Q99575)
inactive: [1] 0.003 | [2] -0.028 | [3] 0.029 | [4] 0.017 | [5] -0.01

PKM (UniProt P14618)
inactive: [1] -0.008 | [2] 0.032 | [3] 0.004 | [4] -0.005 | [5] 0.026

PIK3C3 (UniProt Q8NEB9)
inactive: [1] -0.038 | [2] 0.005 | [3] 0.009 | [4] 0.009 | [5] -0.01

PSMD13 (UniProt Q9UNM6)
UniProt Q9UNM6, sequence (Q9UNM6 whole entry, looked up): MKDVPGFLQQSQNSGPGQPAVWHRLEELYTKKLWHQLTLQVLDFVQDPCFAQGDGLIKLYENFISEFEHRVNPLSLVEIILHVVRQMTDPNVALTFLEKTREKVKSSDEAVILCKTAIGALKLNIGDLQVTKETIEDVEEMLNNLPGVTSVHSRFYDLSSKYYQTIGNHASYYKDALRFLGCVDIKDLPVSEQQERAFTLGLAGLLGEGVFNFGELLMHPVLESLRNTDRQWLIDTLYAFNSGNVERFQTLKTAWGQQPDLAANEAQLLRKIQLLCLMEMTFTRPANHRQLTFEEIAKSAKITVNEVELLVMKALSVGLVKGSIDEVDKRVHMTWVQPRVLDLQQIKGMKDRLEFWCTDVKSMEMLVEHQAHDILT
inactive: [1] -0.008 | [2] -0.096 | [3] -0.046 | [4] -0.028 | [5] 0

PRKCA (UniProt P17252)
inactive: [1] -0.035 | [2] 0.124 | [3] 0.14 | [4] 0.002 | [5] -0.038

POLA1 (UniProt P09884)
inactive: [1] -0.059 | [2] 0.105 | [3] 0.101 | [4] -0.012 | [5] 0

PDCD6 (UniProt O75340)
inactive: [1] -0.024 | [2] 0.057 | [3] 0.107 | [4] -0.052 | [5] 0.003

PPM1G (UniProt O15355)
inactive: [1] -0.139 | [2] 0.025 | [3] 0.081 | [4] 0.002 | [5] -0.089

PSPC1 (UniProt Q8WXF1)
UniProt Q8WXF1, sequence (Q8WXF1 whole entry, looked up): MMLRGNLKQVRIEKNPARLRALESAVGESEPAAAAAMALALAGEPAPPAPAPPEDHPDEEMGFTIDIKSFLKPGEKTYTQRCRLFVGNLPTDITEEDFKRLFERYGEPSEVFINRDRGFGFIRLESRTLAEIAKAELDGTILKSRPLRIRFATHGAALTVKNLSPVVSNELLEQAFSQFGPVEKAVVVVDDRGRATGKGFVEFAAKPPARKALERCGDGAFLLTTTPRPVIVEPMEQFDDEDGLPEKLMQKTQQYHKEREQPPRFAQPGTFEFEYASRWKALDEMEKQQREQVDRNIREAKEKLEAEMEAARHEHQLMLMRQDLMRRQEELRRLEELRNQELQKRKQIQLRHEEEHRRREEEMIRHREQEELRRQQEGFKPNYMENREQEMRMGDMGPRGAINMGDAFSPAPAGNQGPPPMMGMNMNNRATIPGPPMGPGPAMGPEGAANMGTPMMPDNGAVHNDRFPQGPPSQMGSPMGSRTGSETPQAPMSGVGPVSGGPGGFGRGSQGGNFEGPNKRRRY
inactive: [1] -0.023 | [2] -0.029 | [3] 0.038 | [4] -0.032 | [5] 0.015

PSMC5 (UniProt P62195)
inactive: [1] 0.017 | [2] -0.087 | [3] -0.045 | [4] 0.006 | [5] 0.01

PPP4R3B (UniProt Q5MIZ7)
inactive: [1] -0.014 | [2] 0.069 | [3] 0.134 | [4] 0.003 | [5] -0.005

POLR2I (UniProt P36954)
inactive: [1] 0.063 | [2] 0.104 | [3] -0.163 | [4] 0.194 | [5] -0.035

PTPN12 (UniProt Q05209)
inactive: [1] 0.035 | [2] 0.034 | [3] 0.091 | [4] 0.024 | [5] 0.015

PRKCD (UniProt Q05655)
inactive: [1] -0.05 | [2] 0.082 | [3] 0.071 | [4] 0.004 | [5] -0.021

PRG4 (UniProt Q92954)
inactive: [1] 0.007 | [2] -0.044 | [3] -0.15 | [4] -0.309 | [5] -0.033

QRICH1 (UniProt Q2TAL8)
UniProt Q2TAL8, sequence (Q2TAL8 whole entry, looked up): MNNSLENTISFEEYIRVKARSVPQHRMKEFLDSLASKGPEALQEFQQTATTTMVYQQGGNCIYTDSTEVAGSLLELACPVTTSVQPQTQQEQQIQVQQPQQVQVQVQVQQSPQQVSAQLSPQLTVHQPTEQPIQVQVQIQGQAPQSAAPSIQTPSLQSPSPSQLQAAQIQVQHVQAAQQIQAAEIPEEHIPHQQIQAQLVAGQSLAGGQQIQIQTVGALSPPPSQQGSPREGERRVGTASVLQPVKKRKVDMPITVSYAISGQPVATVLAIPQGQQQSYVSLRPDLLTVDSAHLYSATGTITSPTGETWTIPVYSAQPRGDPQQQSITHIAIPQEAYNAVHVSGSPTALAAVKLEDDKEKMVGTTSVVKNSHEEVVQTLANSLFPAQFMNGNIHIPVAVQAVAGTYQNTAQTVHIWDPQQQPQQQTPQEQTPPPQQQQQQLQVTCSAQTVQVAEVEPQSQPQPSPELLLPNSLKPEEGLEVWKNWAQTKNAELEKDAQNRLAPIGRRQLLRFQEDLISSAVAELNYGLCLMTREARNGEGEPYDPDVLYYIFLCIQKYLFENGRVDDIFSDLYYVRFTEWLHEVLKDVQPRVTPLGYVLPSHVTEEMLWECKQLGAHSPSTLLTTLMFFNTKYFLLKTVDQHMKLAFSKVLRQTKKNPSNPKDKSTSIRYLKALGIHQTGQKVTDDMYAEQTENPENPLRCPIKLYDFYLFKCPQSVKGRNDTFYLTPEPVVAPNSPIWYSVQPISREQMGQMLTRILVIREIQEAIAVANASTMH
inactive: [1] -0.029 | [2] -0.148 | [3] 0 | [4] -0.02 | [5] -0.016

PRKAR2A (UniProt P13861)
inactive: [1] 0.044 | [2] 0.046 | [3] 0.054 | [4] 0.018 | [5] -0.003

PBX2 (UniProt P40425)
inactive: [1] -0.052 | [2] 0.082 | [3] -0.011 | [4] 0.051 | [5] -0.016

PCID2 (UniProt Q5JVF3)
inactive: [1] -0.18 | [2] 0.057 | [3] 0.159 | [4] 0.033 | [5] -0.071

PDCD6IP (UniProt Q8WUM4)
inactive: [1] -0.131 | [2] 0.05 | [3] 0.119 | [4] -0.029 | [5] -0.04

PPP2R5E (UniProt Q16537)
inactive: [1] -0.045 | [2] 0.1 | [3] 0.105 | [4] -0.118 | [5] 0.05

POLR2M (UniProt Q6EEV4)
inactive: [1] 0.092 | [2] 0.105 | [3] -0.002 | [4] -0.128 | [5] -0.107

PUF60 (UniProt Q9UHX1)
inactive: [1] 0.031 | [2] 0.033 | [3] 0.081 | [4] -0.036 | [5] 0.007

POLR2A (UniProt P24928)
inactive: [1] -0.014 | [2] 0.158 | [3] 0.031 | [4] 0.17 | [5] -0.059

PSMB6 (UniProt P28072)
inactive: [1] 0.023 | [2] -0.057 | [3] -0.015 | [4] 0.019 | [5] 0.081

PPIL1 (UniProt Q9Y3C6)
inactive: [1] -0.046 | [2] 0.012 | [3] 0.021 | [4] 0.032 | [5] -0.052

PELO (UniProt Q9BRX2)
inactive: [1] -0.037 | [2] 0.116 | [3] 0.103 | [4] 0.064 | [5] -0.049

PAK4 (UniProt O96013)
inactive: [1] -0.005 | [2] 0.045 | [3] 0.102 | [4] -0.02 | [5] -0.016
